# Screening data as filed in PubChem.
# HCV inhibitor = HCV inhibition; Huh7.5.1 HCVcc-Cre infection, luciferase reporter, 44 h; Potency, µM (top dose mostly 41.8 µM), inactives show at the highest dose activity change, negative = inhibition, actives largely listed as inhibitors; 3.4% of 340,000 active; also: potency is read from the fitted curve at half-maximal effect
#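 Cells (1,000/well) were plated 4 h before compound, then infected with HCVcc-Cre virus (~0.5 moi). After 44 h further culture, infection was read as luciferase luminescence following a 15 min substrate incubation at room temperature.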
# VACV Venus inh = vaccinia inhibition (Venus reporter) | Vaccinia virus Venus reporter expression, fluorescence | Potency, µM (series often up to 36.5 µM), for inactives: at the highest dose activity change, negative = inhibition, usual class: inhibitors | 0.46% of 330,000 active; calls by dose curve; tested in A549 cells; also: potency is read from the fitted curve at half-maximal effect; nearly all actives have a fitted effect of over 30% in size
# Sm TGR inh = S. mansoni TGR enzyme inhibition | Potency, µM (highest dose often 114 µM), without a hit: at the highest dose activity change, negative = inhibition, hits mostly inhibitors | 3% of 360,000 active | Q962Y6 | purified TGR, DTNB reduction, TNB absorbance 405 nm; also: potency is read from the fitted curve at half-maximal effect; nearly all actives have a fitted effect of over 60% in size
#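 Kinetic colorimetric format: TGR-catalysed, NADPH-driven DTNB reduction monitored via TNB absorbance. Enzyme dispensed at 20 nM; compound exposure 15 min at room temperature before reaction start.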
# HCMV inh = blocks human cytomegalovirus replication. HFF cells, HCMV-luciferase reporter, 72 h; hits give low values. 4.5% of 410,000 active. activity change, negative = inhibition, % at 57.5 µM; in the data active = activity change below about -60%; inconclusive = no clear call, values can overlap the other calls; inactive = above about -39%
#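 Two compound doses tested in HFFs infected with HCMV-luciferase, MOI 1 PFU/cell, 72 h at 37C. Lysate luminescence read with OneGlo; data normalized against buffer-only and 10uM Salinomycin inhibitor controls.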
# FMDV antiviral = foot and mouth disease virus antiviral activity. FMDV antiviral cell-based qHTS. Potency, µM (doses to about 57.9 µM), for the others: top-dose activity change, negative = inhibition, usual class: inhibitors. 1.2% of 410,000 active; calls by dose curve; tested in HEK293T cells; also: read-out not given here; potency is read from the fitted curve at half-maximal effect; nearly all actives have a fitted effect of over 45% in size
# VACV mCherry inh = inhibitors of vaccinia virus infection (mCherry reporter signal) | Vaccinia virus mCherry reporter infection, fluorescence | Potency, µM (titrated, usually from 36.5 µM), for the others: at the highest dose activity change, negative = inhibition, most hits filed as inhibitors | 0.63% of 310,000 active; calls by dose curve; tested in A549 cells; also: potency is read from the fitted curve at half-maximal effect; nearly all actives have a fitted effect of over 35% in size
# The depositor's hits bear a star; i = inactive; ? = inconclusive; / = not tested or not shown; + = active, no number; ! = not active in a repeat; [ ] = remark or other dose. Compounds with a hit are over-represented: about 9.3% of the library has one in this group of screens. Unless noted, calls follow the shape of the dose curve; as a rule, active = well fitted curve in the direction sought with a large enough effect; inconclusive = small, poorly fitted or top-dose-only effect, or another doubt; inactive = no such curve, though single readings can be large; an effect the other way counts as inactive or inconclusive. % is scaled to controls: 0 for no effect and ±100 for the full control effect.
SMILES,HCV inhibitor,VACV Venus inh,Sm TGR inh,HCMV inh,FMDV antiviral,VACV mCherry inh
CCCCC(=O)Nc1ccc(C)c(O)c1,-4%,-16%,6%,-28,30%,/
Fc1ccc(-c2csc(N3CCSCC3)n2)cc1,?,-7%,1%,-26,26%,i
COc1ccc(NC(=O)CSc2nc3ccccc3c(=O)[nH]2)cc1S(N)(=O)=O,-2%,/,5%,-25,-15%,/
CCS(=O)(=O)c1oc(-c2ccc(F)cc2)nc1S(=O)(=O)c1ccc(Br)cc1,/,?,0.63µM*,-99*,14µM*,-22%
CCCCN(C(=O)C1CCC1)c1c(N)n(CC(C)C)c(=O)[nH]c1=O,5%,-1%,-4%,-39,-18%,4%
Cc1ccccc1NC(=O)/C=C/c1ccc([N+](=O)[O-])s1,10µM*,167%,?,/,10µM*,-18%
Cc1cc(Br)ccc1NC(=S)NCCc1ccccc1,-3%,-9%,-5%,-66*,22%,i
O=C(CNC1CCCCC1)Nc1cc(S(=O)(=O)N2CCOCC2)ccc1Cl,-18%,-16%,-10%,?,-15%,-19%
O=S(=O)(NCC(Nc1ccc(Cl)cc1)c1ccccc1)c1ccccc1 (centres undefined),?,?,8%,-35,-4%,?
CCOC(=O)c1c(/C=N/Nc2ccccc2)c2sc(C)cc2n1C,/,/,22µM*,/,/,/
CC(=O)c1cccc(-c2cnc3ccc(-c4cccc(CO)c4)nn23)c1,/,/,/,-95*,/,/
OCCC1CN(Cc2ccc(F)cc2)CCN1CCc1ccccc1 (centres undefined),-15%,/,-4%,40,-6%,/
Cc1[nH]nc(-c2ccc(O)c(C)c2O)c1-c1cnn(-c2ccccc2)c1,4µM*,/,-5%,-27,-2%,/
O=C(Nc1ccccc1C(=O)OCc1cc(=O)n2c3c(sc2n1)CCCC3)c1ccccc1,/,-11%,5%,-83*,-25%,i
COc1c(Br)cc(Br)cc1/C=N/NC(=O)c1cccnc1,-17%,/,-20%,75,-15%,/
CC(C)NS(=O)(=O)c1ccc(CCC(=O)Nc2cc(Cl)ccc2Oc2ccccc2)cc1,6.3µM*,?,-17%,/,?,/
COc1cc(CNCCc2ccccc2)cc(Cl)c1OCc1ccccc1,?,?,5%,-16,?,10µM*
O=C1NC[C@H](Cc2ccccc2)N(C[C@H]2CCCN2C[C@H](Cc2ccccc2)N2C[C@H](Cc3ccc(O)cc3)N(CCc3ccccc3)C(=O)C2=O)C1=O,4%,-9%,/,-73*,-19%,-6%
CCc1ccccc1NC(=O)CCc1c(C)nn(-c2ccc(N3CCOCC3)nn2)c1C,4%,-4%,3%,-62*!,-19%,-9%
O=C(NC1CCCCC1)C1CCN(C(=O)NCc2ccccc2)CC1,7%,/,6%,4,13%,/
CCOC(=O)/C=C/C(=O)OCC(=O)Nc1ccc(Cl)cc1Cl,15%,-9%,11µM*,44,-19%,-1%
OCCCc1cn(-c2ccccc2)c2ccccc12,10µM*,-8%,9%,10,34%,-5%
COc1ccc(-c2cc(CCCC(=O)NCCc3ccccc3)no2)cc1,-18%,-15%,8%,13,3%,i
O[C@@H](c1cc(C(F)(F)F)nc2c(C(F)(F)F)cccc12)[C@H]1CCCCN1,8.9µM*,?,0%,24,-25%,?
CCOC(=O)c1ccc(N=C2SC(C(=O)Nc3ccc(C(=O)O)cc3)CC(=O)N2Cc2cccs2)cc1 (centres undefined),28%,-11%,4%,-71*,-21%,i
SMILES,HCV inhibitor,VACV Venus inh,Sm TGR inh,HCMV inh,FMDV antiviral,VACV mCherry inh
Cn1c2c(c(=O)[nH]c1=O)C(NC(=O)c1ccco1)(C(F)(F)F)C(=O)N2 (centres undefined),27%,-6%,-7%,-24,-18%,-11%
CC1C(=O)N(Cc2cn(CC3CCCCC3)nn2)CCS(=O)(=O)N1Cc1ccc(-c2ccc(Cl)c(Cl)c2)cc1 (centres undefined),/,-21%,/,-5,?,-5%
CCOC(=O)c1c(NC(=O)C(C)Sc2cn(CCNC(=O)c3ccc(OC)c(OC)c3)c3ccccc23)sc2c1CCC2 (centres undefined),/,-22%,1%,-108*,-18%,?
O=C(CSC1=NNC(c2ccccn2)S1)Nc1cccc(Cl)c1 (centres undefined),2%,?,-27%,-78*,13%,?
O=C(Nc1cccc(S(=O)(=O)c2cccc(NC(=O)C3CC3)c2)c1)C1CC1,5.6µM*,?,-2%,?,/,-14%
CCCCn1c(=O)[nH]c(=O)c2c1nc(CN1C(=O)c3ccccc3S1(=O)=O)n2CCC,-8%,1%,0%,-7,?,-6%
CCCc1cc(=O)oc2cc3occ(C)c3cc12,2.2µM*,/,23%,-22,-20%,/
O=C1c2ccc(Br)cc2C(=O)N1c1ccc(Cl)cn1,8%,/,-1%,29,9%,/
Cc1nc2ccc(NC(=O)c3nn(CC(C)C)c(=O)c4ccccc34)cc2s1,6%,-29%,-19%,-62*,-13%,?
O=c1oc2c3c4c(cc2c2c1CCC2)OCCN4CCC3,?,?,-15%,-68*,-22%,?
CC(C)N(Cc1cn(C)nc1-c1cccc(Cl)c1)CC1CCC(=O)N1 (centres undefined),8%,/,31%,-13,-7%,/
COc1ccc(C2CC(=O)N(Cc3ccccc3)c3c2c(C)nn3-c2nc(C)cc(C)n2)c(OC)c1 (centres undefined),/,-7%,8%,-17,-15%,-6%
Cc1ccc(-n2ncc3c(NCc4ccco4)ncnc32)cc1C,17%,-4%,1%,-3,47%,i
COc1ccc(CNC(=O)C2CCNCC2)cc1,9%,/,45µM*,-10,16%,/
O=C(Nc1ccc(NC(=O)c2cccs2)cc1)c1cccs1,9%,1%,9%,11,34%,-5%
O=C(NCCN1CCOCC1)c1ccc(Cl)c(S(=O)(=O)N2CCCCC2)c1,/,-8%,1%,-20,-19%,-3%
Cc1cccc(N2CCN(C(=O)COc3noc4nc(C)cc(C)c34)CC2C)c1 (centres undefined),/,-15%,/,1,?,-1%
Cc1nccn1-c1c([N+](=O)[O-])c(=O)n(C)c2ccccc12,-15%,-12%,-16%,22,?,i
CCN(CCCNC(=O)c1cc2c(-c3cccc(OC)c3)nn(C)c2s1)Cc1ccccc1,11µM*,?,5%,-2,-7%,-1%
Cc1ccc(C#N)c(SCCN2CCCCC2)n1,-8%,-2%,-14%,5,-19%,-15%
Cc1ccc(Sc2c(C)nn(-c3ccccc3)c2OC(=O)CC(C)C)cc1,/,-20%,5%,-8,-27%,-14%
COCc1[nH]nc2c1C(c1c(F)cccc1Cl)C(C#N)=C(N)O2 (centres undefined),2%,-17%,-15%,-7,-12%,/
